# Activity calls are given as the source filed them.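 How the source made its calls: active means EC50 at or below 10 µM; inactive means EC50 above 10 µM.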
# Assay: fluorescence interference artefacts, compound only, dose response, artefact control for cardiac thin filament activator project, biochemical, no RTF in test wells (AID 504697);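 further: emission near 535 nm under roughly 485 nm excitation as for IANBD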
# Details: artifact counterscreen
row,Compound,EC50
1,CN1C(=O)/C(=C/c2ccc(N3CCCCCC3)o2)C(=O)NC1=S,5 µM (active)
2,Cc1cc(Cl)nc(N)n1,> 71.4 µM (inactive)
3,O=C(CN1CCN(c2ccccc2F)CC1)Nc1cccnc1Cl,> 71.5 µM (inactive)
4,CNS(=O)(=O)c1ccc(N=Cc2c(O)n(-c3ccccc3)c(=O)[nH]c2=O)cc1,> 71.5 µM (inactive)
5,C=CCN1C(=O)/C(=C/c2ccc(N3CCOCC3)o2)C(=O)NC1=S,14 µM (inactive)
6,CCC1(C)OC(c2ccccc2)=C/C(=C/C=C2C(=O)NC(=O)NC2=O)O1 (centres undefined),2.73 µM (active)
7,Cc1cc(N2CCCC2)ccc1C=C(C#N)C#N,14.4 µM (inactive)
8,C/C(=N\N1CCCCC1c1cccnc1)c1c(O)n(C2CCCCC2)c(=S)[nH]c1=O (centres undefined),39.3 µM (inactive)
9,O=c1[nH]c(=O)n(Cc2ccc(F)cc2)c(O)c1/C=N/Nc1ccccc1,> 71.5 µM (inactive)
10,O=[N+]([O-])c1ccc(N2CCCCCC2)c2nonc12,1.17 µM (active)
11,Cc1ccc(-n2c(O)c(/C=C/C=Nc3ccccc3)c(=O)[nH]c2=O)cc1,10.6 µM (inactive)
12,O=[N+]([O-])c1ccc(N2CCCC2)c2ncccc12,23.5 µM (inactive)
13,COc1ccc(OC)c(-n2c(O)c(C=NCCN3CCNCC3)c(=O)[nH]c2=S)c1,> 71.5 µM (inactive)
14,CC(=O)OCC[N+](C)(C)C,> 71.4 µM [compound-only fluorescence in RTF assay buffer with Ca2+ (no RTF in test wells)] (inactive)

# Source: PubChem BioAssay AID504697 (The Scripps Research Institute Molecular Screening Center, 2011)
